Test results from PubChem BioAssay (NCATS).
Inconclusive results are not listed. The list shows a part of the results. The source made the active and inactive calls. Unless noted, the call rests on the fitted dose curve; in most records, active means well fitted curve in the direction sought with a large enough effect; inconclusive means small, poorly fitted or top-dose-only effect, or another doubt; inactive means no such curve, though single readings can be large; an effect the other way counts as inactive or inconclusive.

Tests used:
[1] = target: Rap guanine nucleotide exchange factor 3 (Homo sapiens) (UniProt O95398); assay: Confirmatory qHTS for antagonist of cAMP-regulated guanine nucleotide exchange factor 3 (EPAC1) (AID 1645880); conditions: EPAC1 Rap1B-BODIPY-GDP exchange, fluorescence; activity, negative = inhibition: at 115 µM (top of the series); further: nearly all actives have a fitted effect of over 55% in size; further: potency means the concentration at half of the fitted maximal effect;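 on activity, negative = inhibition: plate controls were DMSO only for no effect and full effect of the ATA control for full effect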
Outline: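 Nucleotide exchange uses 100 nM EPAC1, 250 nM RAP1B-BODIPY-GDP and 50 uM GDP, with compounds in a concentration-titration series. After 5 min at room temperature, fluorescence (480 nm ex/540 nm em) is read every 5 min for 30 min. Data are normalized to control ATA and DMSO.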

[2] = target: Rap guanine nucleotide exchange factor 3 (Homo sapiens) (UniProt O95398); assay: Confirmatory qHTS for agonist of cAMP-regulated guanine nucleotide exchange factor 3 (EPAC1) (AID 1645881);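 further: EPAC1 catalysed release of BODIPY-GDP from Rap1B seen as fluorescence loss; 100% = effect of cAMP agonist control; nearly all actives have a fitted effect of over 75% in size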
[3] = target: Rap guanine nucleotide exchange factor 4 (Homo sapiens) (UniProt Q8WZA2); assay: Confirmatory qHTS for agonist of cAMP-regulated guanine nucleotide exchange factor 4 (EPAC2) (AID 1645884);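 further: nucleotide exchange releases bodipy-GDP from Rap1 and this lowers its fluorescence; on the % scale 0 is the no-effect control and ±100 the full control effect; nearly all actives have a fitted effect of over 65% in size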
[4] = target: Rap guanine nucleotide exchange factor 4 (Homo sapiens) (UniProt Q8WZA2); assay: Confirmatory qHTS for antagonist of cAMP-regulated guanine nucleotide exchange factor 4 (EPAC2) (AID 1645885); further: nearly all actives have a fitted effect of over 25% in size; further: potency means the concentration at half of the fitted maximal effect
[5] = target: Rap guanine nucleotide exchange factor 3 (Homo sapiens) (UniProt O95398); assay: Counterscreen qHTS for antagonist of cAMP-regulated guanine nucleotide exchange factor 3 (EPAC1) (AID 1645888);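 further: fluorescence loss as bound BODIPY-GDP is released from Rap1B; % of control where 0% means no effect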
Outline: (§1)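 Rap1B–BODIPY-GDP (250 nM) with 50 uM GDP; compounds pin-transferred to 9.74 nM–152 uM final (activator) or from 7.32 nM upwards (inhibitor). Fluorescence Ex/Em 480/540 nm read at 5 and 30 min, then after adding cAMP or buffer, at room temperature.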

[6] = target: Rap guanine nucleotide exchange factor 3 (Homo sapiens) (UniProt O95398); assay: Counterscreen qHTS for agonist of cAMP-regulated guanine nucleotide exchange factor 3 (EPAC1) (AID 1645889); further: % of control where 0% means no effect; nearly all actives have a fitted effect of over 40% in size
Outline: as §1

[7] = target: Catechol O-methyltransferase (Homo sapiens) (UniProt P21964); assay: Confirmatory Screen for Target Class Profiling of Small Molecule Inhibitors of Methyltransferases (AID 1745852; calls by dose curve; further: potency means the concentration at half of the fitted maximal effect); conditions: MTase-Glo luminescence, SAH detection, recombinant enzyme; measured here: COMT max response; stronger effect = lower value
[8] = target: Guanidinoacetate N-methyltransferase (Homo sapiens) (UniProt Q14353); assay: as above; conditions: activity change, negative = inhibition: at 57.3 µM (top of the series) unless noted
[9] = target: Nicotinamide N-methyltransferase (Homo sapiens) (UniProt P40261); assay: as above; conditions: MTase-Glo luminescence, SAH detection, recombinant enzyme; measured here: NNMT max response; stronger effect = lower value
[10] = target: Phenylethanolamine N-methyltransferase (Homo sapiens) (UniProt P11086); assay: as above; conditions: MTase-Glo luminescence, SAH detection, recombinant enzyme; measured here: PNMT max response; stronger effect = lower value
[11] = AP1 Signaling Pathway (AID 357; active means well fitted curve in either direction with a large enough effect, not every such curve was filed as active;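 further: ME-180 reporter cells stimulated with EGF at its EC50 level; on the % scale 0 is the no-effect control and ±100 the full control effect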); conditions: ME-180 AP-1-bla reporter, EGF-induced, beta-lactamase ratio, 5 h; at 7.69 µM (top of the series) unless noted
Outline: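 Titration-series screen for positive or negative modulators of EC50 EGF-induced signaling in ME-180 cells carrying an AP-1-driven beta-lactamase reporter. After 5 hours at 37 degrees Celsius, CCF4 460nm/530nm emission ratio gave %Activity; AC50 values derived.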

[12] = NFAT Signaling Pathway (AID 444; active means well fitted curve in either direction with a large enough effect, not every such curve was filed as active;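 further: carbachol stimulus at about its EC50 of 1 µM final; on the % scale 0 is the no-effect control and ±100 the full control effect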); conditions: Jurkat NFAT-bla M1, carbachol, beta-lactamase ratio, 5 h; at 7.69 µM (top of the series) unless noted
Outline: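 Jurkat cells with NFAT-driven β-lactamase reporter and co-expressed M1 receptor, stimulated with carbachol (final 1 uM, ~EC50), compound titration, 5 h at 37 °C. CCF4 loaded 1 h at RT; 460/530 nm ratio gave %activity and AC50.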

[13] = Stat Signaling Pathway (AID 446; active means well fitted curve in either direction with a large enough effect, not every such curve was filed as active;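 further: ME-180 cervical cancer cells given 40 pM IL-6 alongside compound; SIE-controlled beta-lactamase reporter measured as 460/530 nm FRET emission ratio; on the % scale 0 is the no-effect control and ±100 the full control effect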)
Outline: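 ME-180 cells carrying a SIE-driven beta-lactamase reporter are stimulated with 40 pM IL-6 for 5 h at 37C in the presence of compound. The 460/530 nm FRET substrate ratio is read after 2.5 h at RT. Data are normalised to 300 pM IL-6 and to 125 nM JAK inhibitor controls.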

[14] = target: Glucocorticoid receptor (Homo sapiens) (UniProt P04150); assay: GR-GFP Redistribution (AID 450;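 active means compounds whose dose series gives a full or clear partial fitted curve of increased nuclear translocation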; further: potency means the concentration at half of the fitted maximal effect); conditions: U2OS GR-GFP nuclear translocation, laser cytometry, 2 h
[15] = Counterscreen for APE1 Inhibitors: Fluorescent Dye Displacement Assay (AID 2564);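 further: loss of thiazole orange fluorescence as the dye is displaced from duplex DNA; 0% = ThO with dsDNA and no compound and -100% = ThO without dsDNA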
Outline: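 Thiazole Orange (250 nM) bound to 50 nM TAMRA-labelled dsDNA with tetrahydrofuran abasic site; displacement by DNA-binding compounds lowers fluorescence. Buffer 50 mM Tris-HCl pH 7.5, 50 mM NaCl, 2 mM MgCl2, 0.01% Tween-20; endpoint read at 480/540 nm.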

[16] = target: Endonuclease 4 (Escherichia coli (strain K12)) (UniProt P0A6C1); assay: Counterscreen for APE1 Inhibitors: qHTS Assay for Inhibitors of Endonuclease IV (AID 2565);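 further: plate controls were uninhibited enzyme wells for no effect and no enzyme buffer wells for full effect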
Outline: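 E. coli EndoIV at 2 nM final, preincubated 15 min at room temperature with compound, then 50 nM TAMRA/BHQ-2 THF abasic-site duplex added. Buffer: 50 mM Tris-HCl pH 7.5, 50 mM NaCl, 2 mM MgCl2, 1 mM DTT, 0.01% Tween-20. Kinetic fluorescence increase, third minus first read.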

[17] = target: DNA repair nuclease/redox regulator APEX1 (Homo sapiens) (UniProt P27695); assay: Confirmation qHTS Assay for Inhibitors of the Human Apurinic/apyrimidinic Endonuclease 1 (APE1) (AID 2572); conditions: purified APE1, fluorogenic abasic-site DNA cleavage; further: potency means the concentration at half of the fitted maximal effect; nearly all actives have a fitted effect of over 30% in size
Outline: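 Enzyme preincubated 15 min at room temperature with compound; reaction started with 50 nM final double-stranded THF abasic-site substrate (5'-TAMRA, 3'-BHQ-2). Fluorescence read kinetically (525/598 nm); third-minus-first read difference gives reaction progress.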

[18] = target: DNA repair nuclease/redox regulator APEX1 (Homo sapiens) (UniProt P27695); assay: qHTS FP-Based Assay for Inhibitors of the Human Apurinic/apyrimidinic Endonuclease 1 (APE1) (AID 2573); further: on the % scale 0 is the no-effect control and ±100 the full control effect
Text: The apurinic/apyrimidinic endonuclease APE1 is the primary mammalian enzyme responsible for the removal of abasic (or AP) sites in DNA and functions centrally in the base excision DNA repair (BER) pathway. […] Thus, targeting APE1 could improve the efficacy of current treatment paradigms by promoting selective sensitization or protection of diseased and normal cells, respectively.
In order to gain insight into the mode of action of confirmed APE1 inhibitors, we implemented a miniaturized fluorescence polarization assay designed to report on compounds which competitively displace ds-DNA substrate. The fluorescence polarization assay has been implemented in 384- and 1536-well format for binding of TAMRA-labeled double-stranded DNA probe not containing a quencher. The binding of protein to DNA is inhibited by ATA, a general inhibitor of APE1 activity.
See also related primary fluorogenic assay (AID 2517). […]
Three uL of enzyme were dispensed to 1536-well Greiner black solid bottom plates. […] The plates were immediately transferred into ViewLux High-throughput CCD imager (Perkin-Elmer) in order to measure the reaction progress in kinetic mode (three reads every 60 seconds) using 525 nm excitation and 598 nm emission fluorescence protocol. The fluorescence intensity difference between the third and the first time points was used to compute reaction progress.

[19] = HepG2 viability counterscreen (readout 1: protease activity) against the NCATS DSHEA and TCM libraries (AID 1794841);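 further: cells exposed to compounds for about 24 h before the protease read; 0% is about no effect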
Outline: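 Readout 1: cellular protease activity, GF-AFC substrate (25 uM final, 30 min, fluorescence 380/510 nm). Readout 2: ATP content by CellTiter-Glo luminescence after 30 min at RT. Both follow ~24 h exposure of HepG2 cells (1,000/well) to substances.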

[20] = target: Cytochrome P450 3A4 (Homo sapiens) (UniProt P08684); assay: qHTS for inhibitors of CYP3A4 against the NCATS DSHEA and TCM libraries (AID 1919971);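 further: on the % scale 0 is the no-effect control and ±100 the full control effect; inhibition lowers luminescence from luciferin made by CYP3A4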
Outline: (§2)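 Read-out is luminescence after P450-Glo detection (30 min, RT). Before that: 15 min compound–enzyme preincubation, then 30-45 min reaction with 1x NADPH regeneration solution, substrate concentration isoform-specific.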

[21] = target: Cytochrome P450 2D6 (Homo sapiens) (UniProt P10635); assay: qHTS for inhibitors of CYP2D6 against the NCATS DSHEA and TCM libraries (AID 1919972); further: on the % scale 0 is the no-effect control and ±100 the full control effect
Outline: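 Luminescent P450-Glo read-out of CYP2D6 turnover of a luciferin substrate after NADPH-driven reaction of 30-45 min at room temperature. Compounds were first preincubated 15 min with enzyme at titrated concentrations; quinidine was the intraplate control.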

[22] = target: Cytochrome P450 2C9 (Homo sapiens) (UniProt P11712); assay: qHTS for inhibitors of CYP2C9 against the NCATS DSHEA and TCM libraries (AID 1919973)
Outline: as §2

[23] = KB-3-1 P-gp reporter qHTS against the NCATS DSHEA and TCM libraries (AID 1919975); further: 0% is about no effect
Outline: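 Cell viability by CellTiter-Glo luminescence following ~72 h compound exposure (concentration-response). Uses parental, non-P-gp-overexpressing KB-3-1 line, 500 cells/well in DMEM/10% FBS, attached ~4 h before dosing.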

[24] = target: Nuclear receptor subfamily 1 group I member 2 (Homo sapiens) (UniProt O75469); assay: Dual reporter qHTS for agonist of Pregnane X Receptor (hPXR) against the NCATS DSHEA and TCM libraries: Luminescence readout (AID 1920059); further: 0% is about no effect
Outline: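 hPXR-Luc HepG2 cells, 2000/well in 5% charcoal-stripped FBS medium, attached 5 h, then exposed 24 h at 37C to compounds. Viability by CellTiter-Fluor, then luciferase luminescence with ONE-Glo.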

[25] = Dual reporter qHTS for antagonist of Pregnane X Receptor (hPXR) against the NCATS DSHEA and TCM libraries: Fluorescence Readout (AID 1920061); further: 0% is about no effect
Outline: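 hPXR-Luc HepG2 cells exposed 24 h at 37 C to compounds with 2 uM rifampicin in antagonist mode; luciferase luminescence measured by ONE-Glo, with CellTiter-Fluor viability read beforehand.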

Sequence of Rap guanine nucleotide exchange factor 4 (Homo sapiens) (Q8WZA2 whole entry, looked up): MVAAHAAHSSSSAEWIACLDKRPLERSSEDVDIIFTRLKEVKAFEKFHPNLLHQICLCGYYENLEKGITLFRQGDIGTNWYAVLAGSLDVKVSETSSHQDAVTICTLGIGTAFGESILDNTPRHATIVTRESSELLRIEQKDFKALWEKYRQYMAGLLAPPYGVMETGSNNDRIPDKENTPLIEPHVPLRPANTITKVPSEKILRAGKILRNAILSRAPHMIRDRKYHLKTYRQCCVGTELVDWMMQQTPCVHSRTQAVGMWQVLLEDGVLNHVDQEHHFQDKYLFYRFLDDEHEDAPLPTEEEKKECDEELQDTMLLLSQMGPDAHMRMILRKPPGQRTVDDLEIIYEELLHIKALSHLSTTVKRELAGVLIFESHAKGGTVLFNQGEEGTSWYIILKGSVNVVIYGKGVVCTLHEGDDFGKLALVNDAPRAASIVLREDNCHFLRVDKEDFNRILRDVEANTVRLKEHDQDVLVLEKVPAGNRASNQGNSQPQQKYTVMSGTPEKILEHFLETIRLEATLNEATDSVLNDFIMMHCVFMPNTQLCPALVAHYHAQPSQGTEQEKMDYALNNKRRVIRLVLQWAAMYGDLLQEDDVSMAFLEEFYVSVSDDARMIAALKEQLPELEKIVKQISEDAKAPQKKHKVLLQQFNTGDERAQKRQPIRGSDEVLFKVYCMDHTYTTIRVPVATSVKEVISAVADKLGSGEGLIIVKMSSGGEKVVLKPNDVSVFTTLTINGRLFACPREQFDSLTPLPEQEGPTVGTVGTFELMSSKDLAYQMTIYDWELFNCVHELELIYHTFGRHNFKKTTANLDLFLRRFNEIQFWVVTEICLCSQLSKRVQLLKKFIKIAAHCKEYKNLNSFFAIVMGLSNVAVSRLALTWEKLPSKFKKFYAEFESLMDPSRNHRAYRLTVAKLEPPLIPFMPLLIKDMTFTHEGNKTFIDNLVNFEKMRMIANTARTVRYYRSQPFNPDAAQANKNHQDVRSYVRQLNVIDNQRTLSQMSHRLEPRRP
Sequence of Rap guanine nucleotide exchange factor 3 (Homo sapiens) (O95398 whole entry, looked up): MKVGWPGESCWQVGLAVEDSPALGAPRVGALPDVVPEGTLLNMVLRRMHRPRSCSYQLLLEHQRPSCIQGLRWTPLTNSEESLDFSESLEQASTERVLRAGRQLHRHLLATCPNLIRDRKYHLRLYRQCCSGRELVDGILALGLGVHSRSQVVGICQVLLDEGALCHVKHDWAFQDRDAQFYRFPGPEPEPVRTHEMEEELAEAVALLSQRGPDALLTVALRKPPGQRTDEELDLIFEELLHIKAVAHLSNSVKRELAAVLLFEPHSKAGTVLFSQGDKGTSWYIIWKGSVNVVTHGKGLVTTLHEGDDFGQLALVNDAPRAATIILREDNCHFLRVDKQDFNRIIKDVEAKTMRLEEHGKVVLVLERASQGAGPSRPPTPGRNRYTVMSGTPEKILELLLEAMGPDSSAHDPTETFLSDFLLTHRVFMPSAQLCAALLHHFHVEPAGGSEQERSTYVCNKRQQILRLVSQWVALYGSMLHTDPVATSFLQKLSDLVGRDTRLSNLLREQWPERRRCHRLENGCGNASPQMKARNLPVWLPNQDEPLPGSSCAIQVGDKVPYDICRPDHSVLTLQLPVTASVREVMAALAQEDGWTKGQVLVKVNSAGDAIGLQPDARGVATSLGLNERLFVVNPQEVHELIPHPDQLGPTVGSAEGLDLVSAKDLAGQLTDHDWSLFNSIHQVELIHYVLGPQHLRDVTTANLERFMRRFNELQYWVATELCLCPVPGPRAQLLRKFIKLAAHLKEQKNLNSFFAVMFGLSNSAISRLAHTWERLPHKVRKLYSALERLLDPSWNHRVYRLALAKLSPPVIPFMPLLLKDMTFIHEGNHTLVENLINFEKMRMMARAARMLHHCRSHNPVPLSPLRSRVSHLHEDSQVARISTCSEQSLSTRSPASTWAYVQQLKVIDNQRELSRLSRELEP
Sequence of DNA repair nuclease/redox regulator APEX1 (Homo sapiens) (P27695 whole entry, looked up): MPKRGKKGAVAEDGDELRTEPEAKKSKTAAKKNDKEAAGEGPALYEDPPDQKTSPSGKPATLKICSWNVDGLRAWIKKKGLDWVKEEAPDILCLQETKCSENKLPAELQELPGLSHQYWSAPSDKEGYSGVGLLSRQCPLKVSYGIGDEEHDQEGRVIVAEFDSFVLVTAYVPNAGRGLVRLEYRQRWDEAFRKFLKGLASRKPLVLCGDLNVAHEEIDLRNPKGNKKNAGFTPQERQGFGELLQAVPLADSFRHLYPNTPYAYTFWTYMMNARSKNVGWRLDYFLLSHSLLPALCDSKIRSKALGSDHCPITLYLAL
Sequence of Cytochrome P450 3A4 (Homo sapiens) (P08684 whole entry, looked up, canonical isoform): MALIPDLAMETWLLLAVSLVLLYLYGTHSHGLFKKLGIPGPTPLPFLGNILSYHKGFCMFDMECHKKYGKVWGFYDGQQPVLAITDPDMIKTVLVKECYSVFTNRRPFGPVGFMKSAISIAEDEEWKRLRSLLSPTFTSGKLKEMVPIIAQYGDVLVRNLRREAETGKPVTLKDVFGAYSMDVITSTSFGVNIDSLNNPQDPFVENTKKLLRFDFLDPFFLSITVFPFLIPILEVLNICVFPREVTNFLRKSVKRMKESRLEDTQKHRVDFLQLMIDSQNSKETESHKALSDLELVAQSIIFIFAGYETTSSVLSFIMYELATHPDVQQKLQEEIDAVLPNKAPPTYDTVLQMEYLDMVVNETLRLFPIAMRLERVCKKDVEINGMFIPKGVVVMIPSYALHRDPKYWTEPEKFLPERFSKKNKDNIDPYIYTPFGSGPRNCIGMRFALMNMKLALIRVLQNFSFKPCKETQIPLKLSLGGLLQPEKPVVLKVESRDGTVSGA
Sequence of Phenylethanolamine N-methyltransferase (Homo sapiens) (P11086 whole entry, looked up): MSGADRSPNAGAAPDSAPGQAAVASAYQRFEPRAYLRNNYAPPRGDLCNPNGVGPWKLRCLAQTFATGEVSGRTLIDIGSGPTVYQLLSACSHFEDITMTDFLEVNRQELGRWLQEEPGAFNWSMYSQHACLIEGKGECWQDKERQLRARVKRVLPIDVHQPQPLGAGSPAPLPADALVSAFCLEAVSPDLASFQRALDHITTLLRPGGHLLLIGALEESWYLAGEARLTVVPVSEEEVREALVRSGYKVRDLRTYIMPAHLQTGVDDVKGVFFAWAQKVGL
Sequence of Glucocorticoid receptor (Homo sapiens) (P04150 whole entry, looked up): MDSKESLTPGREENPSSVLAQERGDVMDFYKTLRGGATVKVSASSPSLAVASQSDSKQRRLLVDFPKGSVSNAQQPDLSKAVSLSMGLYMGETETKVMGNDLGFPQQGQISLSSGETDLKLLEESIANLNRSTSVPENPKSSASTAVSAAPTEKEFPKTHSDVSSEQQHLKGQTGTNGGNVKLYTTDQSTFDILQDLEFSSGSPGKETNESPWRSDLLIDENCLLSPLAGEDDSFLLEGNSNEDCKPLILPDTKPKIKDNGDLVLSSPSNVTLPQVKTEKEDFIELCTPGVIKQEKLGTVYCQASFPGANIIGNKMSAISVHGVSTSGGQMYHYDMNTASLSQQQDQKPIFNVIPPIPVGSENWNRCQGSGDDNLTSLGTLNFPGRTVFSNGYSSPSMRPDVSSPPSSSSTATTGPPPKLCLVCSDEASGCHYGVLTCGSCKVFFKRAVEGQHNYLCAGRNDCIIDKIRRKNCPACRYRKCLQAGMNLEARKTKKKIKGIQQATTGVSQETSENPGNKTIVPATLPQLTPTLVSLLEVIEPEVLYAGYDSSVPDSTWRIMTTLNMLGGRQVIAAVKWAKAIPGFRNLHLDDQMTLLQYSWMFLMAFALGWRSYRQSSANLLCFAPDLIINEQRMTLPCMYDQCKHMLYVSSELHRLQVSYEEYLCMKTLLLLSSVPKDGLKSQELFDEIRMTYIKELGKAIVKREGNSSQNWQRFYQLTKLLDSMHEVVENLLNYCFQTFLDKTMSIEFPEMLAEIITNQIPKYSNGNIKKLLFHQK
Sequence of Nicotinamide N-methyltransferase (Homo sapiens) (P40261 whole entry, looked up): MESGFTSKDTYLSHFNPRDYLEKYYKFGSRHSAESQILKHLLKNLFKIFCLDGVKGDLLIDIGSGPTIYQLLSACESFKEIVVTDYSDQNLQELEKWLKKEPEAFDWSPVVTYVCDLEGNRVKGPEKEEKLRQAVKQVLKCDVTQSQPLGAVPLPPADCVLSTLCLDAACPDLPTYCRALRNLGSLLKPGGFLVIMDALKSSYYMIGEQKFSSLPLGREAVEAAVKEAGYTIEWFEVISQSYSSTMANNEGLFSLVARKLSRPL
Sequence of Catechol O-methyltransferase (Homo sapiens) (P21964 whole entry, looked up): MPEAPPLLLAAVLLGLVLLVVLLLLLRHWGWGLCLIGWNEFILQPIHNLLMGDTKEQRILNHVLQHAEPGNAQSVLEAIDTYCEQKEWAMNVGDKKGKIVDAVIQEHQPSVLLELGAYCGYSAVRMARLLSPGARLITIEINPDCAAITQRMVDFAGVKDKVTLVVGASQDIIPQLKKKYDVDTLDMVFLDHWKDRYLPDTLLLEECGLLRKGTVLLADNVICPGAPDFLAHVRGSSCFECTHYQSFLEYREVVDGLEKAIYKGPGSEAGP
Sequence of Cytochrome P450 2C9 (Homo sapiens) (P11712 whole entry, looked up): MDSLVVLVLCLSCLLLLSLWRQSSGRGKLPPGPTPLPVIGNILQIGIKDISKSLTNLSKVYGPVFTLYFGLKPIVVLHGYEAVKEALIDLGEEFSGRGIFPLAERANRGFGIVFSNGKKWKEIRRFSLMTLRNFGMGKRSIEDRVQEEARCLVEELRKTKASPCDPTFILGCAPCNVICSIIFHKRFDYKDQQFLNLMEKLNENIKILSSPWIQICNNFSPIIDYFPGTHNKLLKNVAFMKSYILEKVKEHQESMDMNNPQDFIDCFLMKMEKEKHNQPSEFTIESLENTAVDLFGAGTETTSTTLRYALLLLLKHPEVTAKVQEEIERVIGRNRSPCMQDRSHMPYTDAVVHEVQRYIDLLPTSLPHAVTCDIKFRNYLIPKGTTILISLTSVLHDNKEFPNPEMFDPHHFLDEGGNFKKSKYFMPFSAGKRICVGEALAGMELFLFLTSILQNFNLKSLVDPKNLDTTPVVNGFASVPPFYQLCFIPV

COC(=O)c1ccccc1NC(=O)c1nn(-c2ccc(OC)cc2)c(=O)c2c1c1ccccc1n2C
inactive: Potency [1] | Potency [2] | Potency [3] | Potency [4] | Potency [5] | Potency [6]

O=C(NCCc1ccccc1)c1ccc2c(=O)[nH]c3c(C(=O)NCC4CCCO4)sc(=S)n3c2c1 (stereo unspecified)
-66.7%: activity [10]
-68.6%: activity [7]
-55.9%: activity [9]
active: Potency [1] 75.7 µM | Potency [4] 30.1 µM | Potency [8] 24.1 µM
inactive: Potency [2] | Potency [3] | Potency [5] | Potency [6]

COc1cc(CNc2ccc(O)cc2)cc(Br)c1OCc1ccccc1
inactive: Potency [1] | Potency [2] | Potency [3] | Potency [4] | Potency [5] | Potency [6]

Cc1ccc(SCc2nnc(N)s2)cc1
inactive: activity change, negative = inhibition [11] 14.2% [at 17.2 µM] | activity change, negative = inhibition [12] -2.66% [at 17.2 µM] | outcome [13] | Potency [14] > 20.6 µM | Potency [1] | Potency [2] | activation [3] 8.48% [at 17.1 µM, percent relative to cAMP agonist control] | Potency [4] | activity change, negative = inhibition [5] 3.94% [at 30.8 µM] | activation [6] 7.74% [at 30.8 µM]

COc1c(O)cc2oc(-c3ccc(O)c(O)c3)cc(=O)c2c1O
inactive: outcome [15] | outcome [16] | outcome [18] | Potency [2] | Potency [3] | Potency [4] | Potency [5] | Potency [6]
active: Potency [17] 6.31 µM | Potency [1] 10.7 µM

O=C(/C=C/c1ccc(O)c(O)c1)O[C@@H]1C[C@](O)(C(=O)O)C[C@@H](O)[C@H]1O
inactive: Potency [1] | Potency [2] | activation [3] 5.11% [at 17.1 µM, percent relative to cAMP agonist control] | Potency [4] | activity change, negative = inhibition [5] -13.1% [at 30.8 µM] | activation [6] -1.95% [at 30.8 µM] | outcome [19] | Potency [20] | Potency [21] | Potency [22] | outcome [23] | Potency [24] | outcome [25]

Cc1cccc(NC(=O)C2CCCN(S(=O)(=O)c3ccc4c(c3)oc(=O)n4C)C2)c1 (stereo unspecified)
inactive: Potency [1] | Potency [2] | activation [3] 3.99% [at 17.1 µM, percent relative to cAMP agonist control] | Potency [4] | activity change, negative = inhibition [5] -11.5% [at 30.8 µM] | activation [6] 7.38% [at 30.8 µM]
